High-throughput results (PubChem)
FBW7 act: human FBW7 E3 ligase activation, primary screen | normalized activity (activation), % at 26.1 µM | actives 0.13% (n = 650,000) | AlphaScreen FBW7–phospho-cyclin E peptide binding, activator screen | Q969H0 | AID 1259310; in the data active means normalized activity above about 1.9%;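 further: purified mutant Fbw7 with reduced substrate affinity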
TEAD-YAP inh: TEAD-YAP interaction inhibition. actives 1.4% (n = 640,000). inhibition, % at 9.12 µM. HEK-TIYL cells, TEAD-Gal4/YAP UAS-luciferase luminescence; in the data active means inhibition above about 32%;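 further: 0% = median of test compound wells and 100% = reference inhibitor wells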
MITF inh: human MITF inhibition, primary screen; AlphaScreen MITF homodimerization, bead proximity signal; inhibition, % at 2.6 µM; actives 0.91% (n = 650,000); AID 1259374; in the data active means inhibition above about 50%;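 further: 0% = vehicle wells with protein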
GPR151 activ: activates the human receptor GPR151 | PathHunter beta-arrestin GPR151 cells, luminescence | activation, % at 11.2 µM | actives 1% (n = 650,000) | AID 1508602; in the data active means activation above about 4.9%;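 further: 0% = median of compound wells and 100% = cells with positive control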
GPR151 conf act: human GPR151 activation, confirmation screen | shares compounds with GPR151 activ | GPR151 PathHunter beta-arrestin cells, luminescence, 90 min; % of EA-reagent control over plate median | activation, % at 11.2 µM | 6,700 tested, under 10 active;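 active means mean percent activation across replicates above the confirmation screen cutoff of 4.91%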
GPR119 counter: activates human GPR119 in a GPR151 counter-screen; activation, % at 11.2 µM; shares compounds with GPR151 activ; actives 0.3% (n = 6,700); GPR119 PathHunter beta-arrestin cells, luminescence, 90 min; 0 = compound-well median, 100 = enzyme-acceptor control;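 active means mean percent activation in the counterscreen above 29.09%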;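 further: counterscreen on off-target GPR119 to flag nonselective hits from the GPR151 activator screen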
Target sequence (Q8TDV5 whole entry, looked up): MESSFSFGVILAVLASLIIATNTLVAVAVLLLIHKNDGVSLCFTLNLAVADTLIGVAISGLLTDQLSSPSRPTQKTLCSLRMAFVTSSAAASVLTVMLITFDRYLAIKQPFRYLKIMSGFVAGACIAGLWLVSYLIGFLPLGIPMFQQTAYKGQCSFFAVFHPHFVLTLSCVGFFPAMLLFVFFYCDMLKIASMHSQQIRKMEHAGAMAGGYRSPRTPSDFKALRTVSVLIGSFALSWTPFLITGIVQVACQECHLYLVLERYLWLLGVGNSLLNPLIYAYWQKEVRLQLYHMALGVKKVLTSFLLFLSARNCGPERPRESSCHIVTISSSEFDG
Starred values were filed as active, the others as inactive; nt = no result shown. Hits are enriched below; roughly 3.5% of the tested compounds scored in any of these assays.

SMILES	FBW7 act	TEAD-YAP inh	MITF inh	GPR151 activ	GPR151 conf act	GPR119 counter
CCOc1ccc(NC(=O)CC2Sc3ccc(C(F)(F)F)cc3NC2=O)c([N+](=O)[O-])c1 (stereo not drawn)	0	-2	9	5.0*	0	8
NC(=O)c1ccc(NC(=O)COc2cccc(Cl)c2)cc1	0	-2	13	-1	nt	nt
COc1ccc(Cn2nccc2N)cc1OC	0	-2	2	14*	2	7
Cc1noc(/C=C/c2cccs2)c1S(=O)(=O)N1CCCC(C(=O)N2CCCCC2)C1 (stereo not drawn)	0	-2	2	5.0*	0	5
Cc1cc2c(cc1S(=O)(=O)N(C)c1ccc(Br)cc1)OCC(=O)N2	0	2	14	10*	1	4
Cc1nc2nc(-c3ccccc3)[nH]c2cc1Br	0	-11	20	-5	nt	nt
CCCn1c(C2CC2)nc2ccccc21	0	-2	-1	9.9*	0	2
CCOC(=O)c1ccc(NC(=O)C(Br)C(C)C)cc1 (stereo not drawn)	0	-44	0	0	nt	nt
CSc1cccc(NC(=O)CN(c2ccc(F)c(Cl)c2)S(C)(=O)=O)c1	0	4	-10	8.5*	0	4
COCCCN1C(=O)c2ccccc2CC1(C)C(=O)NC1CCCCCC1 (stereo not drawn)	0	-4	-7	5.6*	0	-3
COc1cc(-c2c(C#N)c(N)nc3sc(C#N)c(N)c23)cc(OC)c1OC	0	-14	1	11*	0	3
Cc1ccc(N(CC(O)CN2CCCC2)S(=O)(=O)c2ccccc2[N+](=O)[O-])cc1 (stereo not drawn)	0	10	1	1	nt	nt
N#CCSc1nnc2sc3ccccc3n12	0	-9	-5	5.2*	0	-2
CCOC(=O)c1ccc(-c2ccc(/C=C(/C#N)C(=O)NCCO)o2)cc1	0	-18	1	-1	nt	nt
Cc1ccc(CCNC(=O)CN2CCN(Cc3cccc(C)c3)C2=O)cc1	0	8	-4	5.5*	0	-12
COc1ccc(N(C(=O)Cc2cccs2)C(C(=O)NC2CCCC2)c2ccncc2)cc1 (stereo not drawn)	0	-28	-1	1	nt	nt
CC(=O)N(CN1C(=O)c2cccc([N+](=O)[O-])c2C1=O)c1ccc2c(c1)oc1ccccc12	-1	-26	-10	2	nt	nt
CCCCOC(=O)c1ccc(NC(=O)c2ccc(C3CCCCC3)cc2)cc1	0	33*	0	7.2*	0	1
CCCCC(=O)Nc1cc(C)c(Cl)cc1OC	0	-3	1	2	nt	nt
COc1ccc(/C=C2\N=C(c3cccc(I)c3)OC2=O)cc1[N+](=O)[O-]	0	1	-4	14*	1	-6
O=C1/C(=C\c2ccco2)N2CCC1CC2	0	-1	20	1	nt	nt
C=CCOc1ccc(/C(O)=C2/C(=O)C(=O)N(CCN(CC)CC)C2c2ccc(C(C)(C)C)cc2)c(C)c1 (stereo not drawn)	0	4	16	0	nt	nt
CC(=O)Nc1ccc(C(=O)NC(C)C)cc1	0	0	-6	0	nt	nt
CC(C)CCNC(=O)c1cc(=O)[nH]c2ccc(Br)cc12	0	2	4	0	nt	nt
CCOc1ccc(CCNS(=O)(=O)c2ccc3c(c2)OCCN3C(C)=O)cc1OCC	1	4	10	5.2*	0	-7
SMILES	FBW7 act	TEAD-YAP inh	MITF inh	GPR151 activ	GPR151 conf act	GPR119 counter
CCCN(CCC)C(=O)c1c(NC(=O)c2cccnc2)sc2c1CCCCC2	0	-5	-4	0	nt	nt
Cc1cc2cc(CCNC(=O)c3ccc(S(=O)(=O)N(C)C)cc3)c(=O)[nH]c2cc1C	0	5	2	-1	nt	nt
O=C1C=C/C(=C\C=C2/C=CC=CN2O)C(O)=C1	0	-2	21	-1	nt	nt
COC(=O)c1ccc(/C=N/Nc2ccccc2[N+](=O)[O-])cc1	0	-29	-2	4.9*	0	-7
CC(C(=O)NCc1cccc(Cl)c1)n1c2ccccc2c2cn[nH]c(=O)c21 (stereo not drawn)	0	-6	2	1	nt	nt
CC(=O)c1ccc(N2C(=O)C3C(C2=O)C2(CO)C=CC3(C)O2)cc1 (stereo not drawn)	0	1	9	5.5*	0	-5
OC1CCC2OC1CCC2O (stereo not drawn)	0	3	2	-1	nt	nt
CCn1nc(-c2ccc(Cl)c(Cl)c2)nc2c(=O)n(C)c(=O)nc1-2	0	-40	3	-9	nt	nt
O=c1c2ccccc2ncn1CCOCCOc1cccc2ccccc12	0	0	9	1	nt	nt
COc1cc(Br)cc(/C=N/NC(=O)CNc2ccccc2C)c1O	-1	25	14	5.9*	1	-1
O=[N+]([O-])c1ccc(-c2cn3cc(Cl)ccc3n2)cc1	0	-77	3	1	nt	nt
COc1ccc(S(=O)(=O)N2CCC(C(=O)Nc3ccccc3F)CC2)cc1OC	0	3	-14	0	nt	nt
Cc1ccc(NS(=O)(=O)c2c(C)ccc3nsnc23)cc1	1	6	12	5.2*	-1	-1
O=C(Nc1ccc2c(c1)OCO2)C1CC12CCN(C(=O)c1ccc(-c3ccco3)cc1)CC2 (stereo not drawn)	0	5	-1	5.5*	-1	0
O=C(Cc1ccc(F)cc1)Nc1c2c(nn1-c1ccc(F)cc1)CS(=O)(=O)C2	0	5	3	5.3*	0	8
O=C(O)CCC(=O)Nc1cccc(-c2nnc(-c3ccccc3)o2)c1	0	-6	3	5.0*	-1	-11
CCOC(=O)N/N=C/c1cccc(OC)c1O	0	-26	5	0	nt	nt
O=C(Cc1c(O)c2ccccc2[nH]c1=O)NCCO	0	3	-2	1	nt	nt
O=c1[nH]cnc2c1ncn2[C@@H]1O[C@H](CO)[C@@H](O)[C@H]1O	0	-4	-4	-1	nt	nt
CSc1cccc(NC(=O)CCC(=O)N2CCSc3ccccc32)c1	0	-1	3	17*	0	-7
O=C(Nc1ccccc1)c1ccc(N2C(=O)C3C4C=CC(C4)C3C2=O)cc1 (stereo not drawn)	0	-52	-1	5.0*	1	13
S=c1[nH]c2ccccc2n2c(=S)[nH]nc12	0	-12	20	-1	nt	nt
